In PubChem BioAssay AID372 (MTDP, 2006):
About 770 (0.77%) of roughly 100,000 compounds were called active. Many of the other results were omitted from the sample, so actives are more common in it than they were. A number with no mark means an inactive call. No stated cut-off is given here; in the data, active means inhibition above about 50%; inactive means the rest.

target: Gag-Pol polyprotein (Human immunodeficiency virus type 1 group M subtype B (isolate HXB2)) (UniProt P04585); experiment: RNase H inhibition, HIV 1 Gag Pol polyprotein, FRET biochemical assay, screening (AID 372); conditions: HIV-1 RT RNase H, FRET RNA/DNA substrate fluorescence; at 10 µM; stronger effect = higher value

| Structure (SMILES) | inhibition |
| --- | --- |
| O=S(=O)(Nc1ccc(F)cc1F)c1ccc2ccccc2c1 | 15% |
| CCC1CCc2c(sc(N)c2C#N)C1 (stereo not drawn) | 18% |
| CC(C)(C)C1=CC(C(C)(C)C)=C(Cl)C(=O)C1=O | 69% (active) |
| Cc1cccc(OCCOC(=O)Nc2ccc(Cl)c(Cl)c2)c1 | 46% |
| O=C(O)c1ccc(C(=O)Nc2ccccc2Br)c(C(=O)O)c1 | 54% (active) |
| CC1=C(C(=O)Nc2ccccc2)C(c2cccc(Br)c2)NC(=S)N1 (stereo not drawn) | 8% |
| O=c1c(N=Nc2ccc(Br)cc2)c(O)n(-c2ccccc2)c(=O)n1-c1ccccc1 | 17% |
| O=C(Nc1cccc(C(F)(F)F)c1)c1cc([N+](=O)[O-])ccc1Cl | 7% |
| Cc1ccc(CNC(=O)C(=O)NCC2CCCO2)cc1 (stereo not drawn) | 9% |
| COc1ccc(-n2nc3cc(C)c(NC(=O)COc4ccc([N+](=O)[O-])cc4)cc3n2)cc1 | 6% |
| CSc1nc(SC)c2c3c(sc2n1)CN(C)CC3 | 0% |
| COc1cccc(-c2nc3cc(NC(=O)/C=C\c4ccccc4)ccc3o2)c1 | 62% (active) |
| O=C1c2cccc3c(Cl)ccc(c23)C(=O)N1O | 15% |
| CCOC(=O)C1=C(C)N=c2s/c(=C\c3cc(Br)c(OCc4ccccc4Cl)c(OC)c3)c(=O)n2C1c1ccccc1Cl (stereo not drawn) | 0% |
| Cc1ccc(-c2nc3ccccc3s2)cc1NC(=O)COc1ccccc1 | 10% |
| O=C1OC(c2ccccc2)=N/C1=C\c1ccc(F)c(Br)c1 | 16% |
| CCCc1cc2c(-c3ccccc3)cc(=O)oc2cc1OCC | 22% |
| O=C1OC(/C=C/c2ccccc2)=NC/1=C/c1ccc(-c2ccc3c(c2)C(=O)NC3=O)o1 | 33% |
| COC(=O)C1=C(C)N(c2ccccc2)C(=O)/C1=C\c1ccc(C(=O)OC)cc1 | 15% |
| Cc1cccc(/C=N/NC(=O)c2ccc(O)c(O)c2)c1 | 56% (active) |
| O=C(Nc1cc(NC(=O)c2cc(Cl)ccc2Cl)ccc1Cl)c1ccccc1 | 20% |
| CCCc1cc2c(-c3ccccc3)cc(=O)oc2cc1OCC(=O)O | 9% |
| Cc1ccc(N=C2NC(=O)/C(=C/c3ccccc3)S2)cc1 | 9% |
